Measured values from PubChem BioAssay (EPA / NIEHS).
Records with an inconclusive call do not appear. The source made the active and inactive calls. How the source made its calls: active means hit-call score of the fitted dose curve at least 0.9, where 1 is the maximum; inconclusive means response in the unintended direction; inactive means score below 0.9. Where a SMILES comes first, the peptide text is derived from it. [ ]: non-standard residue; d: D form. pGlu = O=C1CC[C@@H](C(=O)O)N1; Thz = O=C(O)[C@@H]1CSCN1

system: not listed separately; assay: TOX21_p53_BLA_p2_viability: Viability Assessment in the Tox21 HCT-116 p53 Agonism Beta-lactamase Assay, Phase 2 (AID 2283591);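 further: compound exposure lasted 16 h at 37 °C; actives lower the ATP signal meaning cytotoxicity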
Procedure, shortened: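 HCT116 p53-bla cells, 4000/well, dosed after 5 h plating (217-fold dilution of DMSO stocks) and incubated 16 h at 37C. Viability taken as cellular ATP by CellTiter-Glo luminescence after 30 min RT; signal loss marks cytotoxicity.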

SMILES	outcome	AC50
Cc1c(NC(=O)c2cccnc2)c(=O)n(-c2ccccc2)n1C	inactive	
CCCOC(=O)C(C)O (stereo not given)	inactive	
CC[N+](CC)(CC)CCC(O)(c1ccccc1)C1CCCCC1 (stereo not given)	inactive	
COS(=O)(=O)C(F)(F)F	inactive	
Cc1ccccc1N1CCN(CCc2nnc3n2CCCC3)CC1	inactive	
C[C@@H]1C[C@H]2[C@@H]3CCC4=CC(=O)C=C[C@]4(C)[C@@]3(F)[C@@H](O)C[C@]2(C)[C@@]1(O)C(=O)COC(=O)c1cccc(S(=O)(=O)O)c1	inactive	
CC(CCc1ccccc1)NCC(O)c1ccc(O)c(C(N)=O)c1 (stereo not given)	inactive	
C[C@@H]1O[C@@H](OC[C@H]2O[C@@H](Oc3c(-c4ccc(OCCO)c(OCCO)c4)oc4cc(OCCO)cc(O)c4c3=O)[C@H](O)[C@@H](O)[C@@H]2O)[C@H](O)[C@H](O)[C@H]1O	inactive	
C[C@@H](O)[C@H]1C(=O)N2C(C(=O)O)=C(S[C@@H]3CN[C@H](C(=O)N(C)C)C3)[C@H](C)[C@H]12	inactive	
Oc1ccc(C2(c3ccc(O)cc3)CC3CC2C2CCCC32)cc1 (stereo not given)		64.1 µM (active)
CNC(=O)OCc1cccc(COC(=O)NC)n1	inactive	
CC1CCc2c(N3CCC(O)CC3)c(F)cc3c(=O)c(C(=O)O)cn1c23 (stereo not given)	inactive	
C=CCOc1ccc(CC(=O)O)cc1Cl	inactive	
Cc1cn[nH]c1	inactive	
NCC[C@H](O)C(=O)N[C@@H]1C[C@H](N)[C@@H](O[C@H]2O[C@H](CN)CC[C@H]2N)[C@H](O)[C@H]1O[C@H]1O[C@H](CO)[C@@H](O)[C@H](N)[C@H]1O	inactive	
CCOC(=O)Cc1cccc(-c2cc(CCCCCCc3ccc(O[C@H]4O[C@H](COC(C)=O)[C@@H](OC(C)=O)[C@H](OC(C)=O)[C@@H]4OC(C)=O)c(-c4cccc(CC(=O)OCC)c4)c3)ccc2O[C@H]2O[C@H](COC(C)=O)[C@@H](OC(C)=O)[C@H](OC(C)=O)[C@@H]2OC(C)=O)c1	inactive	
O=C(O)c1ccc(OCCn2ccnc2)cc1	inactive	
CCCCS	inactive	
N.N.O=C([O-])C1(C(=O)[O-])CCC1.[Pt+4]	inactive	
CCCCC(=O)O[C@]1(C(=O)CO)[C@H](C)C[C@H]2[C@@H]3CCC4=CC(=O)C=C[C@]4(C)[C@@]3(F)[C@@H](O)C[C@@]21C	inactive	

SMILES	outcome	AC50
O=c1[nH]c2cc(C(F)(F)F)c(N3CCOCC3)cc2n(CP(=O)(O)O)c1=O	inactive	
CCCCC(=O)O[C@H]1CC[C@H]2[C@@H]3CCc4cc(O)ccc4[C@H]3CC[C@]12C	inactive	
CCCNC(C)C(=O)Nc1c(C)csc1C(=O)OC (stereo not given)	inactive	
Nc1ccc(S(=O)(=O)Nc2ccnn2-c2ccccc2)cc1	inactive	
CN1CCN2c3ccccc3Cc3ccccc3C2C1 (stereo not given)		38.9 µM (active)
CC(=O)N[C@H]1[C@H]([C@H](O)[C@H](O)CO)OC(C(=O)O)=C[C@@H]1N=C(N)N	inactive	
OC[C@H]1O[C@@H](n2cnc3c2NC=NC[C@H]3O)C[C@@H]1O	inactive	
CC1=CC(=O)CC(C)(C)C1=O	inactive	
O=C1CC[C@@H](C(=O)N2CSC[C@H]2C(=O)O)N1 ([pGlu]-[Thz]-OH)	inactive	
OCc1ccccc1O	inactive	
c1ccc2c(c1)CCc1ccccc1N2	inactive	
NS(=O)(=O)c1cc(Cl)c(Cl)c(S(N)(=O)=O)c1	inactive	
CCOC(=O)CC(=O)c1cc(F)c(Cl)nc1Cl	inactive	
C=C(C)C(=O)OCCC[Si](Cl)(Cl)Cl	inactive	
COc1ccc(C(=O)c2ccc(OC)cc2O)c(O)c1	inactive	
CC1CC(C)C(=O)C1=O (stereo not given)	inactive	
O=C(O)c1ccccc1OP(=O)(O)O	inactive	
COc1cc2c(c(OC)c1OC)-c1c(cc3c(c1OC)OCO3)C[C@@H](C)[C@](C)(O)C2	inactive	
CCCCCCCCCCCCCCCC(=O)OC[C@@H](COP(=O)([O-])OCC[N+](C)(C)C)OC(=O)CCCCCCCCCCCCCCC	inactive	
CO[C@H]1C[C@H](O[C@H]2[C@H](C)[C@@H](O[C@@H]3O[C@H](C)C[C@H](N(C)C)[C@H]3O)[C@@H](C)C[C@]3(CO3)C(=O)[C@H](C)[C@@H](O)[C@@H](C)[C@@H](C)OC(=O)[C@@H]2C)O[C@@H](C)[C@@H]1O	inactive	

molecular target: Cellular tumor antigen p53 (Homo sapiens) (UniProt P04637); assay: TOX21_p53_BLA_p2_ratio: Tox21 HCT-116 p53 Agonism Beta-lactamase Assay, Ratio, Phase 2 (AID 2283592)
Procedure, shortened: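 Read-out is the blue/green (460/530 nm, 405 nm excitation) ratio after 2 h CCF4-AM loading, fitted as gain versus DMSO. Compounds, pinned at 217-fold dilution from DMSO stocks, stayed 16 h on HCT-116 beta-lactamase reporter cells seeded 5 h earlier.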

Cellular tumor antigen p53 (Homo sapiens), sequence (P04637 whole entry, looked up): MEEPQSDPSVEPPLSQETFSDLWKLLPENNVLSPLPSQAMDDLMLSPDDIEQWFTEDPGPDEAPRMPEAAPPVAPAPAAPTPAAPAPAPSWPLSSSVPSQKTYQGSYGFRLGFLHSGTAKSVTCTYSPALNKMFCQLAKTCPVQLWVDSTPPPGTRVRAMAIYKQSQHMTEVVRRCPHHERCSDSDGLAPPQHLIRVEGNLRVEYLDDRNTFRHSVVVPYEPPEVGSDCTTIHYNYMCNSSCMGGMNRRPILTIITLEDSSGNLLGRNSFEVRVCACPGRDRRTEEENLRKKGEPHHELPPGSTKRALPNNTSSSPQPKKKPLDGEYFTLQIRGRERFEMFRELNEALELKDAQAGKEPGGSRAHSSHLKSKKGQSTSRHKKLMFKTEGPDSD

SMILES	outcome	AC50
Cc1c(NC(=O)c2cccnc2)c(=O)n(-c2ccccc2)n1C	inactive	
CCCOC(=O)C(C)O (stereo not given)	inactive	
CC[N+](CC)(CC)CCC(O)(c1ccccc1)C1CCCCC1 (stereo not given)	inactive	
COS(=O)(=O)C(F)(F)F	inactive	
Cc1ccccc1N1CCN(CCc2nnc3n2CCCC3)CC1	inactive	
C[C@@H]1C[C@H]2[C@@H]3CCC4=CC(=O)C=C[C@]4(C)[C@@]3(F)[C@@H](O)C[C@]2(C)[C@@]1(O)C(=O)COC(=O)c1cccc(S(=O)(=O)O)c1	inactive	
CC(CCc1ccccc1)NCC(O)c1ccc(O)c(C(N)=O)c1 (stereo not given)	inactive	
C[C@@H]1O[C@@H](OC[C@H]2O[C@@H](Oc3c(-c4ccc(OCCO)c(OCCO)c4)oc4cc(OCCO)cc(O)c4c3=O)[C@H](O)[C@@H](O)[C@@H]2O)[C@H](O)[C@H](O)[C@H]1O	inactive	
C[C@@H](O)[C@H]1C(=O)N2C(C(=O)O)=C(S[C@@H]3CN[C@H](C(=O)N(C)C)C3)[C@H](C)[C@H]12	inactive	
Oc1ccc(C2(c3ccc(O)cc3)CC3CC2C2CCCC32)cc1 (stereo not given)		82.8 µM (active)
CNC(=O)OCc1cccc(COC(=O)NC)n1	inactive	
CC1CCc2c(N3CCC(O)CC3)c(F)cc3c(=O)c(C(=O)O)cn1c23 (stereo not given)	inactive	
C=CCOc1ccc(CC(=O)O)cc1Cl	inactive	
Cc1cn[nH]c1	inactive	
NCC[C@H](O)C(=O)N[C@@H]1C[C@H](N)[C@@H](O[C@H]2O[C@H](CN)CC[C@H]2N)[C@H](O)[C@H]1O[C@H]1O[C@H](CO)[C@@H](O)[C@H](N)[C@H]1O	inactive	
CCOC(=O)Cc1cccc(-c2cc(CCCCCCc3ccc(O[C@H]4O[C@H](COC(C)=O)[C@@H](OC(C)=O)[C@H](OC(C)=O)[C@@H]4OC(C)=O)c(-c4cccc(CC(=O)OCC)c4)c3)ccc2O[C@H]2O[C@H](COC(C)=O)[C@@H](OC(C)=O)[C@H](OC(C)=O)[C@@H]2OC(C)=O)c1	inactive	
O=C(O)c1ccc(OCCn2ccnc2)cc1	inactive	
CCCCS	inactive	
N.N.O=C([O-])C1(C(=O)[O-])CCC1.[Pt+4]	inactive	
CCCCC(=O)O[C@]1(C(=O)CO)[C@H](C)C[C@H]2[C@@H]3CCC4=CC(=O)C=C[C@]4(C)[C@@]3(F)[C@@H](O)C[C@@]21C	inactive	

SMILES	outcome	AC50
O=c1[nH]c2cc(C(F)(F)F)c(N3CCOCC3)cc2n(CP(=O)(O)O)c1=O	inactive	
CCCCC(=O)O[C@H]1CC[C@H]2[C@@H]3CCc4cc(O)ccc4[C@H]3CC[C@]12C	inactive	
CCCNC(C)C(=O)Nc1c(C)csc1C(=O)OC (stereo not given)	inactive	
Nc1ccc(S(=O)(=O)Nc2ccnn2-c2ccccc2)cc1	inactive	
CN1CCN2c3ccccc3Cc3ccccc3C2C1 (stereo not given)		44.4 µM (active)
CC(=O)N[C@H]1[C@H]([C@H](O)[C@H](O)CO)OC(C(=O)O)=C[C@@H]1N=C(N)N	inactive	
OC[C@H]1O[C@@H](n2cnc3c2NC=NC[C@H]3O)C[C@@H]1O	inactive	
CC1=CC(=O)CC(C)(C)C1=O	inactive	
O=C1CC[C@@H](C(=O)N2CSC[C@H]2C(=O)O)N1 ([pGlu]-[Thz]-OH)	inactive	
OCc1ccccc1O	inactive	
c1ccc2c(c1)CCc1ccccc1N2	inactive	
NS(=O)(=O)c1cc(Cl)c(Cl)c(S(N)(=O)=O)c1	inactive	
CCOC(=O)CC(=O)c1cc(F)c(Cl)nc1Cl	inactive	
C=C(C)C(=O)OCCC[Si](Cl)(Cl)Cl	inactive	
COc1ccc(C(=O)c2ccc(OC)cc2O)c(O)c1	inactive	
CC1CC(C)C(=O)C1=O (stereo not given)	inactive	
O=C(O)c1ccccc1OP(=O)(O)O	inactive	
COc1cc2c(c(OC)c1OC)-c1c(cc3c(c1OC)OCO3)C[C@@H](C)[C@](C)(O)C2	inactive	
CCCCCCCCCCCCCCCC(=O)OC[C@@H](COP(=O)([O-])OCC[N+](C)(C)C)OC(=O)CCCCCCCCCCCCCCC	inactive	
CO[C@H]1C[C@H](O[C@H]2[C@H](C)[C@@H](O[C@@H]3O[C@H](C)C[C@H](N(C)C)[C@H]3O)[C@@H](C)C[C@]3(CO3)C(=O)[C@H](C)[C@@H](O)[C@@H](C)[C@@H](C)OC(=O)[C@@H]2C)O[C@@H](C)[C@@H]1O	inactive	
